DRD3 agonist – qHTS of D3 Dopamine Receptor Agonist: qHTS; D3R DiscoveRx beta-arrestin cells, luminescence, 90 min; max activation, %; AID 652048, 2013; hit rate 0.58% among 410,000; in the data active = max activation above about 30%
Target sequence (P35462 whole entry, looked up): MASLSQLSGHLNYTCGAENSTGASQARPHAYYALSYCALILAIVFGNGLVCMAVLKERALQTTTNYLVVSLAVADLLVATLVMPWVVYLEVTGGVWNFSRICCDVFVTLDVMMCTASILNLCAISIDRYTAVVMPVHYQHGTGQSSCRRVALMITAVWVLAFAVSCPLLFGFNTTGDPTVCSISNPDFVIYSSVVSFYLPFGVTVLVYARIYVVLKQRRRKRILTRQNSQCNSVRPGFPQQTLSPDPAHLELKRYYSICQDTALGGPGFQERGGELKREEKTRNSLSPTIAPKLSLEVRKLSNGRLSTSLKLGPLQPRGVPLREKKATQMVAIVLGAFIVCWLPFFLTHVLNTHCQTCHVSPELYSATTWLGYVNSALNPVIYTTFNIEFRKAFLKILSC
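Agonist-mode cell screen: cells plated at 1500/well and incubated overnight at 37 °C, then exposed to library compounds for 90 min at 37 °C. Detection reagent was added for 30–60 min at room temperature, and luminescence was read.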
Nrf2 ARE act – qHTS of Nrf2 Activators | AID 624171, 2012 | Potency, µM (highest dose often 46.1 µM), hits mostly activators | hit rate 0.31% among 410,000 | AREc32 ARE-luciferase reporter (MCF7-derived line), luminescence, 24 h; note: nearly all actives have a fitted effect of over 65% in size
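ARE-driven firefly luciferase activity in AREc32 cells measured after a 24 hr compound exposure at 37 deg C, using Steady-Glo reagent and a 30 min room-temperature hold.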
D3 antag – qHTS of D3 Dopamine Receptor Antagonist: qHTS. AID 652054, 2013. max response, negative = inhibition, %. hit rate 2.5% among 360,000. D(3) dopamine receptor (Homo sapiens), P35462. D3R cells, DiscoveRx beta-arrestin luminescence, antagonist mode; active compounds read low; in the data active = max response below about -50%; inconclusive = no clear call, values can overlap the other calls
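Cells plated overnight at 1500 cells/well, then exposed to library compounds with dopamine controls for 90 minutes at 37 degrees C. DiscoveRx reagent added for 30–60 minutes at room temperature; luminescence read, quantitative HTS format.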
Glioma ERSR ind – qHTS for Inducers of the Endoplasmic Reticulum Stress Response (ERSR) in Human Glioma: qHTS | U87-MG GRP78 promoter luciferase reporter, 16 h | Potency, µM, usual class: activators | hit rate 0.02% among 420,000; note: series mostly up to about 76 µM; nearly all actives have a fitted effect of over 35% in size
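Stably transfected U87-MG glioma cells carrying a GRP78-based luciferase sensor; 16 h compound incubation. Luminescence end-point read 10 min after Bright-Glo addition at room temperature.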
A number is an active result; – = inactive; ? = inconclusive; · = no result given; [ ] = remark or other dose. A selection: hits, their analogues and other compounds. The true share with any hit is near 3%. Unless noted, calls come from the whole dose curve; as a rule, active = well fitted curve in the direction sought with a large enough effect; inconclusive = small, poorly fitted or top-dose-only effect, or another doubt; inactive = no such curve, though single readings can be large; an effect the other way counts as inactive or inconclusive.

SMILES	DRD3 agonist	Nrf2 ARE act	D3 antag	Glioma ERSR ind
O=[N+]([O-])c1ccc(NCCNc2ccc(Cl)nn2)cc1	–	–	-74	–
Cn1c(COc2ccc(Br)cc2)nnc1SC1CCc2ccccc2C1=O (centres undefined)	–	–[9.22 µM]	-56.6	–
CCOC(=O)c1ccc(N(C(=O)c2ccccc2)c2ccccc2)cc1	·	·	·	–
CCSc1nnc(C(C)NC(=O)c2ccc(OC)cc2)n1C (centres undefined)	·	·	·	–
O=S(=O)(c1ccc(Br)s1)N1CCN(c2ncccn2)CC1	–	–	-79	–
Cc1ccc(CN2[C@H](C)[C@H](c3ccccc3)OCCS2(=O)=O)cc1	·	·	·	–
O=C(Nc1ccccc1F)C(=O)Nc1cccc2ccccc12	–	–	–	–
O=C(N[C@@H](Cc1ccccc1)C(=O)CCl)OCc1ccccc1	–	–	-94	–
O=C(Nc1nc(-c2ccccn2)cs1)c1ccc([N+](=O)[O-])o1	–	11.2µM	–	–
C(=C\c1ccccc1)/CN1CCN(C(c2cc3ccccc3o2)c2nnnn2C2CCCCC2)CC1 (centres undefined)	–	–	-76	–
CCC[C@@H](CN1CCC[C@H]1CN1C(N)=NC[C@@H]1Cc1ccccc1)N1C[C@@H](Cc2ccccc2)N(CCCC2CCCC2)C1=N	–	–	-64.1	–
CC1=NN(C(N)=S)C(=O)C1N=Nc1ccccc1C (centres undefined)	–	–	-89.3	–
COC(=O)N/N=C/c1ccc(OS(=O)(=O)c2ccc(C)cc2)c(OC)c1	–	–	–	–
COc1ccc(C(c2nnnn2-c2ccc3c(c2)OCCO3)N2CCN(C/C=C/c3ccccc3)CC2)cc1 (centres undefined)	–	–	-76	–
CC(C)(C)c1ccc(C(=O)Nc2nnc(C3=COCCO3)o2)cc1	–	–	-71	–
O=C(O)CSCC(=O)NC1CCSC1=O (centres undefined)	–	·	·	–
Cc1ccc(C(C)C)cc1OCCOCCN1CCCC1	–	–	-66	–
Cc1nn(C)c(N)c1[N+](=O)[O-]	–	–	–	–
OC1(c2ccc(F)cc2)CCN(Cc2cccnc2)CC1	–	–	-61	–
Nc1ccc(/C=C/c2ccnc3ccccc23)c(N)c1	·	·	·	–
Cc1oc(-c2cccc(NC(=O)c3ccccn3)c2)nc1CNC(=O)C#Cc1ccccc1	·	·	·	–
O=C(NCCCN1CCN(c2ccccc2)CC1)C1CCCN(c2ncnc3c2nc2n3CCCCC2)C1 (centres undefined)	–	–	-67	–
CC(C)(C)C(=O)NNC(=O)C1CC1(c1ccccc1)c1ccccc1 (centres undefined)	45	–	–	–
Cc1ccc(CN2CCN(c3ncccn3)CC2)o1	–	–	-54.4	–
CCCn1c(C(C)Nc2nc(-c3ccc(C)cc3)cs2)nc2ccccc21 (centres undefined)	–	–	–	–
SMILES	DRD3 agonist	Nrf2 ARE act	D3 antag	Glioma ERSR ind
Cc1ccc(S(=O)(=O)N(C)C)cc1NC(=O)C(C)N(C)CCOc1ccc(Cl)cc1 (centres undefined)	–	–	–	–
CC(C)(C)n1ncc2c(=O)n(Cc3c(F)ccc(Cl)c3Cl)cnc21	·	·	·	–
O=C1OCCN1C(=O)[C@H]1[C@H](c2ccccc2)C(c2cccc(Cl)c2)=NN1c1ccccc1	39	–	–	–
CCCn1c(CNC(=O)c2ccccc2)nc2ccccc21	–	–	-78.6	–
COc1ccc(C2C=C3CNS(=O)(=O)C3CC2OC(=O)c2ccc(Cl)cc2)cc1 (centres undefined)	·	·	·	–
Cc1ccc(C)c(NC(=O)Cn2c(SCC(=O)NCc3ccccc3)nc3ccccc32)c1	–	–	·	–
CN1CCC[C@@H](CC2c3ccccc3Sc3ccccc32)C1	·	·	·	–
Cc1ccccc1NC(=S)NC1CC2CCC(C1)N2Cc1ccco1 (centres undefined)	–	–	–	–
CCCOc1ccc(CCc2n[nH]c(=S)n2-c2ccccc2)cc1	–	–	–	–
Cc1ccc(C(=O)Nc2cccc(-c3nc(CNC(=O)c4ccc5ccccc5n4)c(C)o3)c2)s1	·	·	·	–
O=C(c1ccc(F)cc1)N1CCC(O)(c2cccnc2)CC1	–	–	–	–
Cc1nc2ccccc2n1CC(=O)NN	–	–	–	–
Cc1cccc(C(=O)NNC(=O)c2c(O)c3ccccc3n(C)c2=O)c1	30	–	–	–
CCOC(=O)c1oc2ccccc2c1CN1CCN(C(=O)c2ccccc2)CC1	–	–	–	–
CCOC(=O)c1oc2ccccc2c1NC(=O)COC	–	–	-52	–
CC(C)C[C@H]1CN([C@@H](Cc2ccc(O)cc2)CN2CCCC2CN2C(=S)NC[C@@H]2Cc2ccccc2)C(=S)N1CC1CCCCC1 (some centres undefined)	–	–	-51	·
CC[n+]1c(/C=C/C=C2/N(C)c3ccccc3C2(C)C)sc2ccccc21	·	·	·	–
COCCN1CCN(C(=O)c2cnn(-c3nccc(-c4ccccc4OC)n3)c2-c2ccco2)CC1	·	·	·	–
CC(=O)[C@H]1CC[C@H]2[C@@H]3CC=C4C[C@@H](O)CC[C@]4(C)[C@H]3CC[C@]12C	–	–	–	–
CCOc1ccc(OCC)c(NC(=O)CCCN2C(=S)NC(C)(C)CC2C)c1 (centres undefined)	–	–	-56	–
CNC(=S)NC1CC2CCC(C1)N2Cc1ccccc1 (centres undefined)	–	–	-81	–
Cc1ccc2[nH]c3nc(SCCN4CCOCC4)nnc3c2c1	–	–	-57	–
CN(C)c1ccc(/C=C2/CCCc3c2nc2ccccc2c3C(=O)O)cc1	·	·	·	–
Cc1ccncc1C(=O)O	·	·	·	–
Cc1ccccc1N1CCN(CCCN2C(=O)CC(=C(c3ccccc3)c3ccccc3)C2=O)CC1	–	–	?	–
COC(=O)c1ccc(/C=C(\C#N)C(=O)NC(C)c2ccccc2)cc1 (centres undefined)	–	–	-55.5	?
Cc1cc(CNC(=O)c2cnn(-c3nccc(-c4cc(C)sc4C)n3)c2C2CC2)on1	·	·	·	–
CCCn1c(CN2CCN(C(=O)OCC)CC2)nc2c1c(=O)n(C)c(=O)n2C	127	–	–	–
Cc1cc(C)c(C(=O)N2CCCC(C(=O)c3cc(F)ccc3F)C2)o1 (centres undefined)	–	–	–	–
N#C/C(=C/C1=C(N2CCOCC2)C(=C/c2cccc([N+](=O)[O-])c2)/CC1)C(=O)Nc1ccccc1F	39	–	–	–
